Reference: PubChem BioAssay AID1159580 (chemical genetic matrix, 2015)
The campaign covered roughly 5,500 compounds. About 2,000 (36%) were called active. About 18% were inconclusive and are not listed. Cut-off read from the data, not from the text of the source: active = normalized growth mostly below about 0.91 (no sharp cut-off); inconclusive = no clear call, values can overlap the other calls; inactive = mostly above about 0.92. This is one part of the list.

Assay: chemical genetic growth profiling, strain panel (AID 1159580);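 note: tested at 20 µM; growth read once vehicle control cultures reached saturation at 30 °C; 1 = growth at the plate median or of vehicle wells; lower values mean less growth of the strain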
Settings: S. cerevisiae deletion strains, growth OD

Measured: normalized growth

CCC(C)[C@H]1O[C@]2(C=C[C@@H]1C)C[C@@H]1C[C@@H](C/C=C(\C)[C@@H](OC3C[C@H](OC)C(O[C@H]4C[C@H](OC)[C@@H](O)[C@H](C)O4)[C@H](C)O3)[C@@H](C)/C=C/C=C3\CO[C@@H]4[C@H](O)C(C)=C[C@@H](C(=O)O1)[C@]34O)O2 (some centres not stated)
inactive: locus YJR043C, strain POL32, stronger effect = lower value 0.932 | locus YJR066W, strain TOR1, stronger effect = lower value 0.973 | locus YJR075W, strain HOC1, stronger effect = lower value 0.906 | locus YKL009W, strain mrt4, stronger effect = lower value 1.01 | locus YKL068W, stronger effect = lower value 0.995 | locus YKL085W, strain MDH1 (second series), stronger effect = lower value 0.981 | locus YKL085W, strain MDH1, stronger effect = lower value 0.981 | locus YKL160W, strain elf1, stronger effect = lower value 0.969 | locus YKR026C, strain gcn3, stronger effect = lower value 0.996 | locus YKR091W, strain srl3, stronger effect = lower value 0.989 | locus YLL001W, strain dnm1, stronger effect = lower value 0.983 | locus YLL041C, strain sdh2, stronger effect = lower value 0.98 | locus YLR027C, strain aat2, stronger effect = lower value 0.936 | locus YLR102C, strain apc9, stronger effect = lower value 1.02 | locus YLR113W, strain HOG1, stronger effect = lower value 0.975 | locus YLR357W, strain rsc2, stronger effect = lower value 1.03 | locus YLR370C, strain arc18, stronger effect = lower value 0.985 | locus YLR371W, strain rom2, stronger effect = lower value 1.03 | locus YLR384C, strain iki3, stronger effect = lower value 1.02 | locus YML016C, strain PPZ1, stronger effect = lower value 1 | locus YML032C, strain rad52, stronger effect = lower value 0.915 | locus YML120C, strain ndi1, stronger effect = lower value 0.955 | locus YML124C, strain tub3, stronger effect = lower value 1.01 | locus YMR058W, strain fet3, stronger effect = lower value 1 | locus YMR078C, strain ctf18, stronger effect = lower value 0.98 | locus YMR125W, strain sto1, stronger effect = lower value 1.03 | locus YMR129W, stronger effect = lower value 0.996 | locus YMR223W, strain ubp8, stronger effect = lower value 0.953 | locus YMR231W, strain pep5, stronger effect = lower value 0.984 | locus YNL067W, strain RPL9B, stronger effect = lower value 0.904 | locus YNL183C, strain NPR1, stronger effect = lower value 0.926 | locus YNL209W, strain ssb2, stronger effect = lower value 0.937 | locus YNL248C, strain rpa49, stronger effect = lower value 0.926 | locus YNL250W, strain rad50, stronger effect = lower value 1.02 | locus YNL271C, strain bni1, stronger effect = lower value 1.01 | locus YNL298W, strain CLA4, stronger effect = lower value 1.04 | locus YNL322C, strain KRE1 (second series), stronger effect = lower value 0.935 | locus YNR049C, strain mso1, stronger effect = lower value 0.987 | locus YNR052C, strain pop2, stronger effect = lower value 0.952 | locus YOL012C, strain htz1 0.305 | locus YOL147C, strain pex11, stronger effect = lower value 0.935 | locus YOR001W, strain rrp6, stronger effect = lower value 1 | locus YOR061W, strain CKA2, stronger effect = lower value 0.891 | locus YOR080W, strain dia2, stronger effect = lower value 0.997 | locus YOR083W, strain WHI5, stronger effect = lower value 0.901 | locus YOR106W, strain vam3, stronger effect = lower value 0.984 | locus YOR136W, strain idh2, stronger effect = lower value 0.936 | locus YOR144C, strain elg1, stronger effect = lower value 0.97 | locus YOR231W, strain MKK1, stronger effect = lower value 0.945 | locus YOR265W, strain rbl2, stronger effect = lower value 0.98 | locus YOR316C, strain cot1, stronger effect = lower value 1.01 | locus YPL078C, strain atp4, stronger effect = lower value 0.982 | locus YPL240C, strain hsp82, stronger effect = lower value 0.931 | locus YPL256C, strain CLN2, stronger effect = lower value 0.955 | locus YPR119W, strain clb2, stronger effect = lower value 1.02 | locus YPR141C, strain kar3, stronger effect = lower value 0.997
active: locus YKR001C, strain vps1, stronger effect = lower value 0.253 | locus YLL026W, stronger effect = lower value 0.886 | locus YLR039C, strain RIC1, stronger effect = lower value 0.274 | locus YLR058C, strain SHM2, stronger effect = lower value 0.881 | locus YLR221C, strain rsa3, stronger effect = lower value 0.832 | locus YLR258W, strain gsy2, stronger effect = lower value 0.849 | locus YLR262C, strain YPT6 (second series), stronger effect = lower value 0.418 | locus YLR262C, strain YPT6, stronger effect = lower value 0.214 | locus YLR268W, strain sec22, stronger effect = lower value 0.695 | locus YLR320W, strain mms22, stronger effect = lower value 0.828 | locus YLR330W, strain CHS5, stronger effect = lower value 0.893 | locus YLR342W, strain FKS1 (second series), stronger effect = lower value 0.452 | locus YLR342W, strain FKS1, stronger effect = lower value 0.681 | locus YLR418C, strain cdc73, stronger effect = lower value 0.824 | locus YMR205C, strain PFK2, stronger effect = lower value 0.77 | locus YMR307W, strain GAS1, stronger effect = lower value 0.323 | locus YNL071W, strain lat1, stronger effect = lower value 0.824 | locus YNL153C, strain GIM3, stronger effect = lower value 0.821 | locus YNL233W, strain BNI4, stronger effect = lower value 0.849 | locus YNL307C, strain MCK1, stronger effect = lower value 0.46 | locus YOR069W, strain VPS5, stronger effect = lower value 0.92 | locus YOR070C, strain gyp1, stronger effect = lower value 0.837 | locus YOR184W, strain ser1, stronger effect = lower value 0.698 | locus YOR270C, strain vph1, stronger effect = lower value 0.59 | locus YOR290C, strain snf2, stronger effect = lower value 0.864 | locus YPL051W, strain arl3, stronger effect = lower value 0.676 | locus YPL055C, strain LGE1, stronger effect = lower value 0.627 | locus YPL106C, strain sse1, stronger effect = lower value 1.38 [resistant] | locus YPR163C, strain tif3, stronger effect = lower value 0.897 | locus YPR167C, strain met16, stronger effect = lower value 0.862 | strain wtn01, stronger effect = lower value 0.76
